Jurkat NFkB inh: lowers PMA/ionomycin-induced NF-kB signal in Jurkat cells | PMA/ionomycin-induced NF-kB luciferase reporter, luminescence | inhibition, % at 4 µM | actives 0.53% (n = 330,000) | AID 435003; in the data active means inhibition above about 50%
HIF act: HIF pathway transcriptional activation | activation, % at 7.5 µM (by protocol) | actives 0.32% (n = 300,000) | AID 1910 | U2OS HRE-luciferase reporter, luminescence; normalized: DMSO 0%, desferrioxamine 100%;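 active means mean activation of at least 10% of the iron chelator positive control signal, with at least half of replicates also reaching 10%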
CFTR F508del cor: CFTR F508del correction in bronchial cells. activity (quench increase), % at 7.58 µM. actives 0.36% (n = 350,000). CFBE cells, YFP halide quenching; stimulated with forskolin plus potentiator P3; % fluorescence drop versus neutral controls;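 active means mean added fluorescence quench of at least 8% versus neutral control, with both replicates also reaching 8%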;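 further: cells transiently co-express mutant CFTR-F508del with the halide-sensitive YFP; corrector assay measuring rescue of mutant channel to the surface after 24 h compound exposure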
697 NFkB inh: lowers PMA/ionomycin-induced NF-kB signal in 697 B cells. 697 B-cell NF-kB luciferase reporter, 16 h. inhibition, % at 4 µM. actives 0.33% (n = 330,000). AID 435022; in the data active means inhibition above about 35%
697 NFkB conf: inhibitors of the PMA/ionomycin-induced NF-kB reporter in 697 B cells, retest. shares compounds with 697 NFkB inh. 697 B-cell NF-kB luciferase, 16 h. inhibition, % at 4 µM. actives 35% (n = 2,000); in the data active means inhibition mostly above about 28%, no sharp cut-off; inactive means mostly below about 22%
Hits are given with their value; - = inactive; . = no result shown. In the library only some 0.93% were active in any assay of this set; here they are far more common.

SMILES	Jurkat NFkB inh	HIF act	CFTR F508del cor	697 NFkB inh	697 NFkB conf
CCCCC(=O)Nc1nc2c(OC)cc([N+](=O)[O-])cc2s1	-	-	-	-	.
CC1=CC(C)(C)Nc2ccc(OC(=O)CCN3C(=O)c4ccccc4C3=O)cc21	-	-	.	41.3	-
CCCN1C(=O)c2ccc(C(=O)Nc3ccc4c(c3)OCO4)cc2C1=O	-	-	-	36.0	-
C[C@@H]1CN([C@@H](C)CO)C(=O)c2cc(NC(=O)CCC(F)(F)F)ccc2O[C@@H](C)CCCCO[C@@H]1CN(C)C(=O)Nc1ccc(F)cc1	.	.	-	.	.
O=C(N/N=C/c1cn(-c2ccccc2)nc1-c1cc2ccccc2o1)c1cccnc1	-	-	-	-	.
O=C(Nc1scc(-c2ccc(F)cc2)c1C(=O)O)c1ccco1	-	-	.	-	.
O=C1N/C(=C\c2ccc(O)cc2)C(=O)c2ccccc21	-	-	.	44.6	-
Cn1cc(C(N)=O)c2ccccc21	-	-	-	-	.
O=C(O)C1CC=CCC1C(=O)Nc1ccc(S(=O)(=O)N2CCCc3ccccc32)cc1 (stereo not drawn)	-	-	.	-	-
Cc1ccc(S(=O)(=O)N[C@@H]2C=C[C@H](CC(=O)NCc3ccccc3F)O[C@H]2CO)cc1	.	.	-	.	.
C=CCN=c1scc(-c2ccc(F)cc2)n1/N=C/c1ccccn1	-	-	-	-	.
CSCCC(=O)N1CCC(n2nccc2NC(=O)c2ccc3c(c2)OCO3)CC1	-	-	-	-	.
CCOc1ccc(OCc2cccc(C(=O)N/N=C/c3cccnc3)c2)cc1	-	-	.	66.8	51.8
COCCNc1nnc(SC(C)C(=O)Nc2ccc(-c3nc4ccc(C)cc4s3)cc2)s1 (stereo not drawn)	-	-	.	-	-
Cc1ccc(C(=O)Nc2ccc(-c3csc(C)n3)cc2)cc1	-	-	-	-	.
C/C(=N\Nc1nncc2ccccc12)c1ccc(O)cc1	-	-	-	-	-
C[C@@H]1CN([C@H](C)CO)S(=O)(=O)c2ccc(C#CC(C)(C)O)cc2O[C@@H]1CN(C)C(=O)C1CCCCC1	.	.	-	.	.
COc1cc(NC(=S)NC(=O)c2cc(C)cc(C)c2)ccc1NC(=O)c1cccs1	-	-	.	-	.
Cc1c(CCC(=O)N2CCC(C(=O)O)CC2)c(=O)oc2cc3oc4c(c3cc12)CCCC4	-	-	-	48.7	47.2
Cc1cc(NC2CCCC2)n2nc(C)c(-c3ccccc3)c2n1	-	-	-	-	.
Cc1ccc2oc(-c3ccc(NC(=O)c4cccnc4)cc3)nc2c1	-	-	.	-	-
CCOCCCNc1nc2c(C)cccn2c(=O)c1/C=C1\SC(=S)N(C(C)CC)C1=O (stereo not drawn)	-	-	.	37.2	31.6
COc1ccc(Cl)cc1C(=O)Nc1nc2ccccc2[nH]1	-	-	-	-	-
COc1cccc(N2C(=NC(=O)CCC3CCCC3)SC3CS(=O)(=O)CC32)c1 (stereo not drawn)	-	-	-	-	.
CC(C)(C)c1ccc(-n2ncc3c2CCCC3NC(=O)C2(C(N)=O)CC2)cc1 (stereo not drawn)	-	-	-	42.6	83.3
SMILES	Jurkat NFkB inh	HIF act	CFTR F508del cor	697 NFkB inh	697 NFkB conf
COc1cccc(NC(=O)N(C)C[C@@H]2Oc3ncc(C#Cc4ccncc4)cc3C(=O)N([C@H](C)CO)C[C@H]2C)c1	.	.	-	.	.
COc1ccc(CN2CC3(CCN(S(=O)(=O)c4ccc(C)cc4)CC3)c3c([nH]c4cc(OC)ccc34)[C@H]2CO)cc1	.	.	-	.	.
Cc1ccc(NC(=O)c2ccc3c(c2)OCCO3)cc1C	-	-	-	-	-
Cc1cc(N2CCOCC2)n2ncc(-c3ccccc3)c2n1	-	-	.	-	-
CCSc1ncc(Cl)c(C(=O)Nc2sc3c(c2C(=O)NCc2cccnc2)CCCC3)n1	-	.	.	38.0	24.6
CCOc1ccc(C(C)=O)cc1Cn1nc(C(=O)O)c2ccccc2c1=O	-	-	.	35.1	-
COc1cccc(/C=N/NC(=O)c2ccc(N3CCCC3=O)cc2)c1	-	-	-	-	-
O=C(CSCCO)Nc1ccc(C23CC4CC(CC(C4)C2)C3)cc1	-	-	.	56.7	65.5
Cc1cc(C)n2c(=O)c3ccc(Cl)cc3nc2c1C#N	-	-	-	-	.
Cc1cccc(/C=N/NC(=O)CN2CCCCCCC2)c1	-	-	.	-	.
O=c1c2ccccc2sc2ccc(C#CC3(O)CCCCC3)cc12	-	-	-	39.7	-

Screens: PubChem, several laboratories
